Screens deposited in PubChem BioAssay by NMMLSC.
Compounds with a hit are over-represented: about 1.3% of the library has one in this group of screens.
CIT2 TOR yeast = alters CIT2-GFP fluorescence in TOR pathway yeast screen | S. cerevisiae CIT2-GFP strain, flow cytometry, 3 h; 100 means same as DMSO wells | GFP response vs DMSO, % at 10 µM | hit rate 0.065% among 320,000 | AID 2029;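 active means GFP response relative to DMSO above a set limit, near the screen mean plus 3 SD, cut at about 150% in these data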;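 further: ratio of well median GFP fluorescence to mean of DMSO wells on the plate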
Efflux pump mplx = antifungal efflux pump inhibition, Nile Red retention; S. cerevisiae Candida pump triplex; inhibition, % at 10 µM; hit rate 0.44% among 330,000; AID 485275;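 active means plate passing quality check with inhibition over a set limit, or well fluorescence over plate mean plus 4 SD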;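 further: Nile Red retained in pooled yeast measured as flow cytometry median fluorescence; 0% = buffer negative control and 100% = Enniatin B positive control; higher means more Nile Red kept so more efflux inhibition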
RPL19A-GFP yeast = alters RPL19A-GFP fluorescence in TOR pathway yeast screen; S. cerevisiae RPL19A-GFP strain, flow cytometry, 3 h; hits give low values; percent response vs DMSO, % at 10 µM; hit rate 0.3% among 330,000; AID 2025;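 active means percent response vs DMSO below 50%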;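 further: median channel GFP fluorescence of the barcoded RPL19A-GFP strain; ratio of sample median GFP to plate DMSO average so 100% = DMSO; lower means less RPL19A-GFP as with rapamycin TOR inhibition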
MEP2 TOR yeast = modulators of TOR pathway MEP2-GFP in S. cerevisiae; S. cerevisiae MEP2-GFP strain, flow cytometry GFP, 3 h; 100% = DMSO control level; GFP response vs DMSO, % at 10 µM; hit rate 0.51% among 330,000;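 active means GFP response versus DMSO above a set limit, roughly screen mean plus 3 SD, cut at about 180% in these data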;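 further: median GFP fluorescence of the barcode-gated MEP2-GFP cells per well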
LAP4-GFP MLPCN = modulators of TOR pathway LAP4-GFP in S. cerevisiae; hit rate 0.34% among 320,000; S. cerevisiae LAP4-GFP multiplex, flow cytometry GFP, 3 h; median GFP as percent of DMSO wells; GFP response vs DMSO, % at 10 µM;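 active means GFP response vs DMSO above a set limit, about the screen mean plus 3 SD, cut at about 150% in these data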
AGP1-GFP MLPCN = modulators of TOR pathway AGP1-GFP in S. cerevisiae | S. cerevisiae AGP1-GFP multiplex flow cytometry, 3 h; GFP as percent of DMSO wells | AID 2066 | GFP response vs DMSO, % at 10 µM | hit rate 0.02% among 320,000;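 active means GFP response relative to DMSO above a set limit, near screen average plus 3 SD, cut at about 150% in these data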;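 further: median GFP channel fluorescence of the gated AGP1 strain per well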
LAP4-GFP pick2 = second confirmation of modulators of TOR reporter LAP4-GFP in yeast | shares compounds with LAP4-GFP MLPCN | S. cerevisiae LAP4-GFP strain, flow cytometry GFP, 3 h | GFP response vs DMSO, % at 10 µM | hit rate 20% among 590 | AID 2621;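 active means GFP signal as percent of the solvent control above about 150%, meaning raised reporter expression, limit read from the data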;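 further: ratio of well median GFP fluorescence to plate DMSO mean so 100% = DMSO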
MEP2-GFP pick2 = second confirmation of modulators of TOR reporter MEP2-GFP in yeast; hit rate 10% among 590; shares compounds with LAP4-GFP MLPCN; S. cerevisiae MEP2-GFP strain, flow cytometry GFP, 3 h; GFP response vs DMSO, % at 10 µM; AID 2622;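 active means GFP signal above 150% of the solvent control wells, that is a rise of more than half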;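 further: median channel GFP fluorescence of all gated yeast cells per well; ratio of median GFP to plate DMSO average so 100% = DMSO level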
RPL19A-GFP pick2 = reconfirmed modulator of RPL19A-GFP TOR reporter in yeast; shares compounds with LAP4-GFP MLPCN; S. cerevisiae RPL19A-GFP strain, flow cytometry GFP, 3 h; hits give low values; 100% means same as DMSO wells; GFP response vs DMSO, % at 10 µM; hit rate 3% among 590; AID 2623;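 active means under 65% GFP response relative to DMSO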;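 further: median GFP channel fluorescence per well over the all cells gate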
CIT2-GFP pick2 = second confirmation of modulators of TOR reporter CIT2-GFP in yeast | shares compounds with LAP4-GFP MLPCN | GFP response vs DMSO, % at 10 µM | hit rate 8% among 590 | S. cerevisiae CIT2-GFP strain, flow cytometry GFP, 3 h; DMSO control wells read 100%;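 active means GFP response vs DMSO above about 150%, limit read from the data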;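 further: median green fluorescence per well over all gated yeast cells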
AGP1-GFP pick2 = yeast AGP1-GFP TOR reporter modulation, second cherry pick | shares compounds with LAP4-GFP MLPCN | S. cerevisiae AGP1-GFP strain, flow cytometry GFP, 3 h | percent response vs DMSO, % at 10 µM | 590 tested, under 10 active | AID 2643;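 active means over 150 percent of DMSO response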;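 further: median GFP channel fluorescence over all cells without mother daughter split; sample median GFP divided by mean DMSO control so 100% equals DMSO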
s288c autofluor = counter-screen for compound autofluorescence in yeast s288c cells | shares compounds with LAP4-GFP MLPCN | S. cerevisiae s288c, 520 nm autofluorescence, flow cytometry, 3 h; hits give high values; zero means same as solvent-only cells | 610 tested, under 10 active | fluorescence change (kMESF span) at 33 µM;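 active means fluorescence span over the dose series, or activity score, above about 33, limit read from the data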
Yeast autofl DR = counter-screen for autofluorescence of TOR hits in yeast s288c; shares compounds with LAP4-GFP MLPCN; S. cerevisiae s288c parental, compound autofluorescence, flow cytometry, 3 h; fluorescence change (span) at 33 µM; 110 tested, under 10 active;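 active means fluorescence change span, or the activity score built from it, above 25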
TORC1 bypass gr = wildtype yeast growth loss with TORC1 bypass cells unaffected; shares compounds with LAP4-GFP MLPCN; S. cerevisiae BY4741 spot growth rating, 48-72 h; hits give low values; growth rating (0-3) at 30 µM; 120 tested, under 10 active; AID 504456;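 active means growth rating at most 1 for wild type yeast while the TORC1 bypass strain still grows fully, rated 3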
An asterisk follows results filed as active; x = no result shown.

SMILES | CIT2 TOR yeast | Efflux pump mplx | RPL19A-GFP yeast | MEP2 TOR yeast | LAP4-GFP MLPCN | AGP1-GFP MLPCN | LAP4-GFP pick2 | MEP2-GFP pick2 | RPL19A-GFP pick2 | CIT2-GFP pick2 | AGP1-GFP pick2 | s288c autofluor | others
Cc1ccc(C(=O)NNC(=S)NC(=O)COc2ccccc2)cc1 | 96.5 | 0.0 | 101.5 | 129.9 | 275.1* | 91.3 | x | x | x | x | x | -5.34 | Yeast autofl DR=0.68;TORC1 bypass gr=3
CN(O)/C=C1\C(=O)Nc2ccccc21 | 108.3 | 0.0 | 100.0 | 112.1 | 103.6 | x | x | x | x | x | x | x
C=C(C)CC1(NC(C)c2ccccc2)CCCCC1 (configuration not stated) | 101.5 | -0.1 | 96.2 | 102.7 | 94.5 | 97.9 | x | x | x | x | x | x
Cc1cc(C(=O)Nc2ccc3c(c2)OCCO3)ccc1[N+](=O)[O-] | 101.9 | -0.3 | 103.4 | 105.6 | 90.1 | 98.1 | x | x | x | x | x | x
CCOC(=O)/C(=C\c1cn(C)c2ccccc12)[N+](=O)[O-] | 57.1 | 2.5 | 80.4 | 97.9 | 207.2* | 58.7 | x | x | x | x | x | 2.22
O=C1C=CC(=O)N1c1ccc(O)cc1 | 92.1 | 0.1 | 90.3 | 85.3 | 184.7* | 93.7 | x | x | x | x | x | 3.02
CCCCC(=O)NNC(=S)NC(=O)c1ccc([N+](=O)[O-])cc1 | 96.2 | 0.1 | 95.7 | 95.2 | 119.3 | 94.5 | x | x | x | x | x | x
CC(C)(C)c1nnc(N/N=C/c2cc(Br)ccc2O)n(N)c1=O | 94.8 | -0.3 | 87.6 | 102.9 | 185.3* | 98.8 | 215.4* | 139.7 | 98.2 | 114.0 | 105.3 | 1.3
COc1ccccc1N1CCN(S(=O)(=O)CCNC(=O)C2CCCC2)CC1 | 100.8 | 0.1 | 100.5 | 104.7 | 94.5 | 98.8 | x | x | x | x | x | x
Cc1ccc2c(c1)N(CCCC(=O)Nc1cccc(C(F)(F)F)c1)C(=O)CO2 | 97.7 | -0.1 | 60.2 | 111.2 | 86.4 | 14.8 | 102.2 | 110.0 | 98.7 | 100.1 | 97.8 | x
CCc1cc(Cn2nc(-c3ccccc3)cc2C(=O)NCc2cccs2)on1 | 85.2 | 0.1 | 97.6 | 98.7 | 96.0 | 97.6 | x | x | x | x | x | x
CC1CC(C)CN(CCCNC(=O)c2cc3c(=O)[nH]c4ccccc4c3n2C)C1 (configuration not stated) | 81.3 | -0.3 | 104.9 | 104.3 | 99.4 | 102.2 | x | x | x | x | x | x
O=C1C=CC(=O)N1c1ccc(OC(F)F)cc1 | 71.8 | 0.5 | 87.0 | 86.6 | 152.4* | 77.1 | 205.8* | 131.4 | 86.8 | 117.6 | 88.2 | 1.7
COc1ccc(N2CCN(C(CNC(=O)COc3ccccc3)c3ccco3)CC2)cc1 (configuration not stated) | 102.6 | 0.1 | 102.2 | 99.8 | 100.3 | 110.1 | x | x | x | x | x | x
COc1ccc(NC2=C(Cl)C(=O)N(CCc3ccccc3)C2=O)c(OC)c1 | 81.7 | 0.0 | 91.6 | 87.5 | 122.7 | 97.3 | x | x | x | x | x | 0.1
CC(C)(C)OC(=O)N1CCC(c2c(C(=O)N3CCN(C(=O)c4ccco4)CC3)cnn2-c2cccc(Cl)c2)CC1 | 108.0 | 0.0 | 101.0 | 100.5 | 92.2 | 99.1 | x | x | x | x | x | x
CCCOc1ccc(/C=c2\sc3ncnn3c2=O)cc1 | 90.8 | 0.0 | 91.5 | 85.7 | 105.3 | 90.5 | x | x | x | x | x | x
CC(=O)SC(C[N+](=O)[O-])c1cn(C(C)=O)c2ccccc12 (configuration not stated) | 83.3 | 0.1 | 92.7 | 97.7 | 229.3* | 101.2 | x | x | x | x | x | 0.41 | Yeast autofl DR=0.83;TORC1 bypass gr=3
Cc1cc(Br)ccc1NC(=O)C1CCN(C(=O)c2ccco2)CC1 | 106.3 | -0.3 | 104.1 | 107.6 | 118.0 | 102.3 | x | x | x | x | x | x
CCN(CC)S(=O)(=O)c1ccc(NC(=O)Cc2cccs2)cc1 | 95.6 | 0.2 | 101.4 | 104.9 | 100.8 | 94.3 | x | x | x | x | x | x
COc1ccc(Nc2cc(C)nc(NCc3ccccc3)n2)cc1 | 105.6 | 0.0 | 98.7 | 101.8 | 103.2 | 106.2 | x | x | x | x | x | x
CCCCNc1c2c3c(cccc3n(C)c1=O)C(=O)c1ccccc1-2 | 99.7 | 0.1 | 89.1 | 111.7 | 171.0* | 102.4 | 321.6* | 94.3 | 123.1 | 123.8 | 97.1 | 0.2
Cc1ccc(S(=O)(=O)/C(C#N)=C/c2c(Oc3ccc(Cl)cc3)nc3c(C)cccn3c2=O)cc1 | 103.8 | 0.0 | 52.2 | 383.6* | 80.7 | 21.4 | 102.2 | 101.3 | 100.6 | 94.6 | 99.7 | x
O=S(=O)(c1ccccc1)N1N=C(c2ccccc2)CC1c1ccco1 (configuration not stated) | 109.2 | 0.6 | 102.9 | 94.5 | 89.9 | 108.1 | x | x | x | x | x | x
Cc1c(CCC(=O)NCC(=O)O)c(=O)oc2cc3occ(-c4ccccc4)c3cc12 | 99.1 | 0.0 | 107.7 | 106.1 | 97.7 | 94.1 | x | x | x | x | x | x
CC(OC(=O)c1ccco1)C(=O)Nc1nc(-c2ccccc2)cs1 (configuration not stated) | 64.1 | -0.3 | 77.9 | 93.9 | 176.9* | 100.7 | 120.2 | 94.3 | 98.2 | 102.9 | 98.8 | 0
CC(=O)N1CCc2cc(S(=O)(=O)CCC(=O)NCc3ccc(F)cc3)ccc21 | 101.2 | -0.1 | 58.6 | 122.0 | 84.8 | 17.4 | 106.2 | 104.8 | 97.8 | 97.3 | 101.7 | x
COc1ccc(NC2=C(Cl)C(=O)N(CCc3ccccc3)C2=O)cc1 | 104.0 | -0.2 | 101.8 | 105.1 | 95.3 | 101.7 | x | x | x | x | x | 0
CC(=O)n1cc(Nc2ccc([N+](=O)[O-])cc2)c2ccccc21 | 100.0 | 0.0 | 104.6 | 98.9 | 114.7 | 94.0 | x | x | x | x | x | x
CCn1c(CSc2n[nH]c(N)n2)nc2cc(C(=O)O)ccc21 | 109.1 | -0.2 | 100.8 | 178.4* | 124.6 | 104.2 | 97.1 | 98.2 | 99.8 | 100.7 | 101.3 | x
